The source of these data is ChEMBL document CHEMBL3988442, “University of Dundee, Small-Polar-MMV Screening Library” (2021).

In the experiment the target is Chromo domain-containing protein 1 (Saccharomyces cerevisiae (strain ATCC 204508 / S288c) (Baker's yeast)) (UniProt P32657). Description: ScCHD-1 Enzyme Inhibition Assay. Set-up: scale not given: in the data most compounds retested in dose-response had high values. It counts as functional. The following applies: 30 µM.
Chromo domain-containing protein 1 (Saccharomyces cerevisiae (strain ATCC 204508 / S288c) (Baker's yeast)), sequence (P32657 whole entry, the tested form may be a part): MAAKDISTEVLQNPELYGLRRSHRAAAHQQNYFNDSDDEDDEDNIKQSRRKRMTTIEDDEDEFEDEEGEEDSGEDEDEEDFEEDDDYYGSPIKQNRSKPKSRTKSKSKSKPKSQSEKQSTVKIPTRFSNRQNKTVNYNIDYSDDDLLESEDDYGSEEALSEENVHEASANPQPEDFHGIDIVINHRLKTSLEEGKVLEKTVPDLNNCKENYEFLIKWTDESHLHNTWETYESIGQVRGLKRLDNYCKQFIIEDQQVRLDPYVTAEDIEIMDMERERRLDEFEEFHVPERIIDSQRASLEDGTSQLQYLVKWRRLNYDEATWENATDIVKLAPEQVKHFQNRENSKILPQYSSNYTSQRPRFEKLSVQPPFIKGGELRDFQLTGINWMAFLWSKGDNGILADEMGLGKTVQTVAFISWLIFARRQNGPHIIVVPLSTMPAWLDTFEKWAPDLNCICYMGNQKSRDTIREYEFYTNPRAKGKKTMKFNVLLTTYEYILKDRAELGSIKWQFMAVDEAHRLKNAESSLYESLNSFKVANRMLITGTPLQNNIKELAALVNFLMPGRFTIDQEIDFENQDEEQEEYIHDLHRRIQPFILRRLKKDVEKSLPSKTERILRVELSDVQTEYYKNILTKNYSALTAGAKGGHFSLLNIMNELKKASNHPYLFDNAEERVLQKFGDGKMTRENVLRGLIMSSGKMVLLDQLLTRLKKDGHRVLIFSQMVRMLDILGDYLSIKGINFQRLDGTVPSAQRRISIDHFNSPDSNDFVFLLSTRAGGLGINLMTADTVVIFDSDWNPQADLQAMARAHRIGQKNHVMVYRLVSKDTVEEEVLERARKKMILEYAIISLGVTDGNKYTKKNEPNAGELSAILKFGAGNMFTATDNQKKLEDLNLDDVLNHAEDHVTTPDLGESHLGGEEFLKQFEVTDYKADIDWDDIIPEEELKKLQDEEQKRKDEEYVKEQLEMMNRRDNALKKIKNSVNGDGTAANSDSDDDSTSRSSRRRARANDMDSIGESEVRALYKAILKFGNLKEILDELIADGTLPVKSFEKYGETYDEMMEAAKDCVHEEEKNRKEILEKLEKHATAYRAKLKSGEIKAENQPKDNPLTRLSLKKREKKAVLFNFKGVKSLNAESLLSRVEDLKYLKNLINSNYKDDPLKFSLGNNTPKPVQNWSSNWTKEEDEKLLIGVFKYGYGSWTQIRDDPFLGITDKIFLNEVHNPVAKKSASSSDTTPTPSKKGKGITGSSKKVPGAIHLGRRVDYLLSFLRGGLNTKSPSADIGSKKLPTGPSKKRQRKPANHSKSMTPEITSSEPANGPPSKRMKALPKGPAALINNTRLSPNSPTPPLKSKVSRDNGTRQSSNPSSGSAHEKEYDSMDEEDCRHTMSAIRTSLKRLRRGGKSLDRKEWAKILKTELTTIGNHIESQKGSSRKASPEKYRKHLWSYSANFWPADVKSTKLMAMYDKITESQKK
Turning to `CC(=O)c1ccccc1C(=O)NCC1(CO)CC1`, the Percent Effect is -0.424%.
The value for `Cn1nc(CNC(=O)C2COc3ccccc3O2)cc1C1CC1` (centres undefined) was -1.13%; that for `CN(CCCc1cnn(C)c1)C(=O)C1CCOC1` (centres undefined) was -1.18%; that for `CC(NC(=O)NCC1(c2ccccc2)CCC1)c1nncn1C` (centres undefined) was -6.58%.
With `CN(C)Cc1cc(=O)n2c(n1)CN(C(=O)Cc1ccsc1)CCC2`, the Percent Effect was -2.76%.
Regarding `COCCCNC(=O)CN(C)C(=O)c1cc(C)sc1C`, the Percent Effect is -1.76%.
For `Cn1c(CN2CCCC2)nnc1C1CCCN(C(=O)C2CCOCC2)C1` (centres undefined), the Percent Effect is -11.7%.
For `COc1ccc(NC(C)=O)c(N2CCN(C(C)=O)CC2)n1`, the Percent Effect came out at 15.3%.
For `CC(=O)NCCc1cc(N2CCN(C(C)=O)CC2)nc(C2CC2)n1`, the Percent Effect was -3.42%.
As for `NC(=O)CC1CCN(C(=O)CCOc2ccc(Cl)cc2)CC1`, the figure is -8.66%; as for `CCn1ccnc1CN1CCCC(CO)(Cc2cccc(Cl)c2)C1` (centres undefined), -1.59%; as for `COc1cccc(C(=O)NS(=O)(=O)c2cccc(C#N)c2)c1OC`, 3.98%.
As for `Cc1csc(N2CCN(CCc3ccccn3)CC2C)n1` (centres undefined), the figure is -1.43%; as for `Cn1nnc2c1CCN(Cc1ccccc1)C2COCC1CC1` (centres undefined), -11.1%.
With `c1ccc(-c2noc3c2CN(CC2CC2)CC3)cc1`, the Percent Effect was 0.0734%.
As for `CC(C)(C)c1n[nH]c(C2CN(C(=O)c3csnn3)CCO2)n1` (centres undefined), the figure is -19.5%.
For the compound `O=C(NC[C@H]1OC[C@@H]2CCN(Cc3ccco3)C[C@@H]21)c1ccsc1`, the Percent Effect is -1.63%.
Take `CS(=O)(=O)NC[C@]12COC[C@H]1CN(C(=O)c1ccoc1)C2`: the Percent Effect is -4.91%.
As for `Cc1nn(C)c(N(C)C)c1CNCc1ccccc1CN(C)C`, the Percent Effect is -30.7%.
